APP 5UTR inh: inhibitors of APP translation via 5'UTR reporter, primary screen, APP 5'UTR luciferase, SH-SY5Y cells. AID 1285, 2008. hit rate 0.82% among 190,000. inhibition, % at 2 µM. SH-SY5Y APP 5'UTR-luciferase reporter, luminescence;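 active = inhibition above a set limit, derived from the sample mean plus 3 SD, cut at about 45% in these data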
BaF3 parental: parental Ba/F3 cell viability inhibition, counter-screen for JAK2V617F inhibitor project, murine pro-B, CellTiter-Glo luminescence. inhibition, % at 5.6 µM. hit rate 1.1% among 220,000. AID 1486, 2009. CellTiter-Glo ATP luminescence;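 active = inhibition above a per-campaign cutoff, the mean inhibition of all tested compounds plus 3 SD, cut at about 27% in these data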;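 also: 0% = DMSO wells and 100% = JAK Inhibitor I control wells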
KLF5 inh: KLF5 expression inhibitors, primary screen, DLD-1 cells, luminescence; inhibition, % at 5 µM; AID 1700, 2009; hit rate 0.23% among 290,000; DLD-1 KLF5 promoter-luciferase reporter;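 active = inhibition above a per-plate limit of that plate's mean compound inhibition plus 3 SD, cut at about 60% in these data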;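 also: 0% = DMSO wells and 100% = LY294002 at 200 µM; higher means less KLF5 promoter-driven luciferase light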
aSyn UTR inh: MLPCN primary screen, SNCA 5' untranslated region | hit rate 0.82% among 300,000 | alpha-synuclein 5'UTR reporter, inhibitor activity | inhibition, % (tested at 7.5 µM); in the data active = inhibition above about 60%;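 also: H4 neuroglioblastoma cells stably carrying SNCA 5'UTR luciferase fusion; 0% = DMSO wells and 100% = positive control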
IEC-6 tox: cytotoxicity in IEC-6 intestinal epithelial cells, primary screen, cytotoxicity control for KLF5 inhibitor project, cell-based, luminescence; IEC-6 cytotoxicity, luminescence viability; inhibition, % at 5 µM; hit rate 0.78% among 290,000; AID 1825, 2009; in the data active = inhibition above about 22%;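 also: 0% = plate median of test compound wells and 100% = cytotoxic reference compound wells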
Ba/F3 V617F tox: reduced viability of JAK2V617F-dependent Ba/F3 cells, primary screen, JAK2V617F inhibitor project, cell-based, Ba/F3 EpoR-JAK2V617F, luminescence; ATP luminescence; AID 1446, 2008; hit rate 1.1% among 220,000; inhibition, % at 5.6 µM;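 active = inhibition above the campaign mean plus 3 SD over all tested compounds, cut at about 24% in these data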;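 also: cytokine-independent growth of Ba/F3 cells driven by EpoR plus mutant JAK2; 0% = DMSO-treated cells and 100% = JAK inhibitor I control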
The depositor's hits bear a star. The list is not random: actives were taken first. Their share in the collection is about 2.2%.

Screening CCc1cc2c(cc3c(=O)n(CC(=O)N4CCN(C)CC4)ncn32)s1 returned KLF5 inh -44, aSyn UTR inh 12 and IEC-6 tox 2.
Cc1cc2nc3c(=O)[nH]c(=S)[nH]c3nc2cc1NC(=O)C(F)(F)F was read as KLF5 inh -29, aSyn UTR inh -11 and IEC-6 tox -6.
`O=C1c2cc(F)ccc2-n2c1nc1ccccc1c2=O` gave KLF5 inh 25, aSyn UTR inh 66* and IEC-6 tox 12.
COc1ccc(CNC(=S)Nc2cc(C)ccc2C)cc1 was read as APP 5UTR inh 70*, BaF3 parental 4, KLF5 inh -18, aSyn UTR inh 21, IEC-6 tox -2 and Ba/F3 V617F tox -2.
`Cc1ccc(C(=O)C2=C(O)C(=O)N(c3ncccn3)C2c2ccccc2F)o1` (configuration not stated) gave KLF5 inh -17, aSyn UTR inh -6 and IEC-6 tox 0.
Screening C=CCn1c(NC(=O)c2ccc(C)cc2)nc2ccccc21 returned KLF5 inh -85, aSyn UTR inh -111 and IEC-6 tox 16.
Cc1ccccc1OCCn1c(=S)[nH]c2c(N)ncnc21 was read as KLF5 inh -1, aSyn UTR inh 3 and IEC-6 tox 2.
For N#Cc1cc(Sc2ccccn2)c(Sc2ccccn2)cc1C#N the results were APP 5UTR inh 5, BaF3 parental 0, KLF5 inh 14, aSyn UTR inh -5, IEC-6 tox 2 and Ba/F3 V617F tox -2.
Screening Cc1nc2ccccc2n1CC(=O)NC(C)C1CC2CCC1C2 (configuration not stated) returned APP 5UTR inh -8, BaF3 parental 49*, KLF5 inh -4, aSyn UTR inh -6, IEC-6 tox 4 and Ba/F3 V617F tox 40*.
COc1cc2c(cc1OC)C(C)N(C(=O)CCNC(=O)c1ccccc1)CC2 (configuration not stated) was read as KLF5 inh -19, aSyn UTR inh 7 and IEC-6 tox -2.
COc1ccc(S(=O)(=O)Nc2ccc(Oc3ncccn3)c(Cl)c2)cc1 was read as APP 5UTR inh 46*, BaF3 parental 5, KLF5 inh 5, aSyn UTR inh 0, IEC-6 tox 0 and Ba/F3 V617F tox -3.
For Cc1ccc(C(=O)Nc2cccc(C(=O)NC3CCCC3)c2)cc1 the results were KLF5 inh -58, aSyn UTR inh -54 and IEC-6 tox 5.
Screening COc1ccc(C(=O)NC(=S)NNC(=O)c2ccc3ccccc3n2)cc1 returned BaF3 parental 1, KLF5 inh -20, aSyn UTR inh 73*, IEC-6 tox 4 and Ba/F3 V617F tox 6.
COc1ccc(-c2nn(-c3ccccc3)cc2/C=N/N=C(N)N)cc1OC was read as APP 5UTR inh -4, BaF3 parental 1, KLF5 inh 4, aSyn UTR inh -20, IEC-6 tox -4 and Ba/F3 V617F tox 0.
`Cc1ccc(NC(=O)Cc2sc(C)nc2-c2ccc(C)cc2)cc1` gave APP 5UTR inh -8, BaF3 parental 39*, KLF5 inh 6, aSyn UTR inh -6, IEC-6 tox 2 and Ba/F3 V617F tox 21.
Screening Cc1cccc(-n2ncc3c2CCCC3NC(=O)c2ccc[n+]([O-])c2)c1C (configuration not stated) returned KLF5 inh -29, aSyn UTR inh -7 and IEC-6 tox -6.
For O=C(O)CCCCCNS(=O)(=O)c1cccc2c1C(=O)c1ccccc1C2=O the results were APP 5UTR inh 3, BaF3 parental 13, KLF5 inh -1, aSyn UTR inh 3, IEC-6 tox 26* and Ba/F3 V617F tox 6.
For COc1ccc2c(c1)O[C@@H](c1cccc(C(F)(F)F)c1)[C@H](O)C2=O the results were APP 5UTR inh -2, BaF3 parental 5, KLF5 inh -14, aSyn UTR inh 62*, IEC-6 tox 8 and Ba/F3 V617F tox 2.
For O=C(C[n+]1cc(-c2ccccc2)n2c1CCC2)c1cccs1 the results were APP 5UTR inh -10, BaF3 parental 39*, KLF5 inh -40, aSyn UTR inh -3, IEC-6 tox -10 and Ba/F3 V617F tox 26*.
CCn1c(C)[n+](Cc2ccccc2)c2ccc(Cl)cc21 was read as APP 5UTR inh 16, BaF3 parental 33*, KLF5 inh -5, aSyn UTR inh -4, IEC-6 tox -2 and Ba/F3 V617F tox 28*.
For COc1cccc2nc3cc(C)c(C)cc3nc12 the results were BaF3 parental 29*, KLF5 inh -126, aSyn UTR inh 41, IEC-6 tox 14 and Ba/F3 V617F tox 29*.
O=C(NCc1ccccc1Cl)c1ccc(CS(=O)Cc2ccc(Cl)cc2)o1 (configuration not stated) was read as KLF5 inh -13, aSyn UTR inh 34 and IEC-6 tox 1.
`COc1ccc(-c2cc(C(=O)N(C)CC(=O)Nc3cccc(F)c3)c3ccccc3n2)cc1` gave aSyn UTR inh -22.
For CC(C)(C)Nc1nc2nonc2nc1NC(C)(C)C the results were BaF3 parental 33*, KLF5 inh -25, aSyn UTR inh 9, IEC-6 tox -2 and Ba/F3 V617F tox 35*.
`Cc1cc(N2CCN(C)CC2)nc2ccc(NC(=S)N3CCCCC3)cc12` gave APP 5UTR inh -18, BaF3 parental 5, KLF5 inh -24, aSyn UTR inh -85, IEC-6 tox -2 and Ba/F3 V617F tox 1.
For CC(Oc1ccc2c(c1)c1ccnc3c4ccccc4c(=O)n2c13)C(=O)NCCN1CCOCC1 (configuration not stated) the results were KLF5 inh 4, aSyn UTR inh -76 and IEC-6 tox 17.
CCCCN(C(=O)Cc1ccc(S(=O)(=O)N2CCOCC2)s1)c1c(N)n(CCCC)c(=O)[nH]c1=O was read as aSyn UTR inh 0.
For CCC(=O)Nc1ccc(NC(=S)NC(=O)Cc2ccccc2)cc1 the results were APP 5UTR inh -17, BaF3 parental 7, KLF5 inh -52, aSyn UTR inh -15, IEC-6 tox 4 and Ba/F3 V617F tox -3.

Screening results (PubChem)
